Compound activity deposited in PubChem BioAssay by National Center for Advancing Translational Sciences (NCATS).
Only some compounds are listed: those with a hit (about 8.8% of all), similar ones and a draw of the others.
KB-V1 MDR tox: qHTS assay for MDR1-selective chemotherapeutics: Primary screen using the drug-selected MDR subline cells KB-V1. KB-V1 MDR cells viability, CellTiter-Glo, 72 h. Potency, µM (titrated, usually from 46.1 µM), most hits filed as cytotoxic. 400,000 compounds, 3.4% hits; note: potency is the fitted concentration of half-maximal effect; nearly all actives have a fitted effect of over 60% in size
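In this primary screen, KB-V1 cells overexpressing P-gp are incubated with library compounds (lowest to highest concentration) for 72 h at 37 degrees C before a luminescent ATP viability read.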
HT1080 IDH1KD tx: qHTS for induction of synthetic lethality in tumor cells producing 2HG: qHTS for the HT-1080-IDH1KD cell line. HT-1080 IDH1 knockdown viability, ATP luminescence, 48 h. Potency, µM (highest dose often 46.1 µM), for inactives: at the top dose activity, negative = toxicity, actives largely listed as cytotoxic. 360,000 compounds, 2% hits. AID 686971, 2013;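 note: potency is the fitted concentration of half-maximal effect; 0% = DMSO wells and -100% = cell-free medium wells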
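HT-1080-IDH1KD cells (IDH1 knocked down), 750/well in RPMI with 5% FBS, treated with compound 48 h at 37 degrees C. Viability by CellTiter-Glo luminescence, normalised to DMSO and no-cell wells; concentration-response curves classed.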
IL-1B inflam inh: qHTS for Inhibitors of Inflammasome Signaling: IL-1-beta AlphaLISA Primary Screen. THP-1 LPS/ATP IL-1B secretion, AlphaLISA, 16 h; stronger effect = lower value. activity change, % at 57.5 µM. 360,000 compounds, 4.7% hits. AID 743279, 2014; in the data active = activity change below about -50%; inconclusive = mostly about -30% to -49%
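THP-1 cells pretreated 1 hr with compounds (up to 57.5 uM final), then stimulated with LPS (250 ng/mL final) plus ATP (1.25 mM final); secreted IL-1B measured by AlphaLISA after 16 hr, decreased signal indicating inhibition.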
HT1080NT lethal: qHTS for induction of synthetic lethality in tumor cells producing 2HG: qHTS for the HT-1080-NT fibrosarcoma cell line. AID 686970, 2013. HT-1080-NT fibrosarcoma viability, CellTiter-Glo ATP luminescence, 48 h. Potency, µM (series often up to 46.1 µM), for inactives: at the top dose activity, negative = less viability, actives largely listed as cytotoxic. 360,000 compounds, 1.6% hits;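 note: NT is the 2HG producing partner of a matched IDH1 knockdown line; potency is the fitted concentration of half-maximal effect; 0% = DMSO-treated cells and -100% = media-only wells without cells; nearly all actives have a fitted effect of over 55% in size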
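Luminescent CellTiter-Glo readout after 48 hours of compound exposure at 37 degrees C defined viability of HT-1080-NT cells. Activity was normalized to DMSO wells and cell-free media wells; concentration-response curves were fitted and assigned curve classes.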
KB-3-1 cytotox: qHTS assay for MDR1-selective chemotherapeutics: Primary screen using the parental adenocarcinoma cell KB-3-1; KB-3-1 viability, CellTiter-Glo ATP luminescence, 72 h; Potency, µM (highest dose often 46.1 µM), hits mostly cytotoxic; 400,000 compounds, 1.4% hits; AID 1347075, 2019; note: potency is the fitted concentration of half-maximal effect; nearly all actives have a fitted effect of over 60% in size
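Using CellTiter-Glo luminescence, growth of non-resistant KB-3-1 adenocarcinoma cells is assessed 72 h after pin-tool compound addition at 37 °C. Normalized responses across the concentration series yield fitted curves.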
* hit, by the source's call; [ ] = dose if it differs, or a comment. Unless noted, calls come from the whole dose curve; as a rule, active = well fitted curve in the direction sought with a large enough effect; inconclusive = small, poorly fitted or top-dose-only effect, or another doubt; inactive = no such curve, though single readings can be large; an effect the other way counts as inactive or inconclusive. Unless noted, % is set by controls: 0 for no effect and ±100 for the full control effect.

Results for COc1cccc(/C=C/C(=O)c2ccc[nH]2)c1 ?
KB-V1 MDR tox: inconclusive; HT1080 IDH1KD tx: -4%; IL-1B inflam inh: -93*; HT1080NT lethal: -6%; KB-3-1 cytotox: inconclusive

How did Cc1nc2ccccn2c1-c1csc(NCc2ccco2)n1 do in these assays?
KB-V1 MDR tox: inconclusive; HT1080 IDH1KD tx: -25%; IL-1B inflam inh: inconclusive; HT1080NT lethal: -27%; KB-3-1 cytotox: inactive

What do the screens show for `Cc1nc2cccnc2n1-c1cccc(C(=O)N2CCN(c3cccc(Cl)c3)CC2)c1`?
KB-V1 MDR tox: inactive; KB-3-1 cytotox: inactive

Results for CCOC(=O)C1=C[C@@H](C(C)(C)C)N(S(=O)(=O)c2ccc(C)cc2)[C@H]1c1ccc(Cl)c(Cl)c1 ?
KB-V1 MDR tox: inconclusive; HT1080 IDH1KD tx: 15µM*; IL-1B inflam inh: 25; HT1080NT lethal: 15µM*; KB-3-1 cytotox: inactive

How did Cc1ccc(C(=O)N[C@@H](Cc2ccccc2)C(=O)N2CCC3(CC2)NCCc2[nH]cnc23)cc1C do in these assays?
KB-V1 MDR tox: inactive; HT1080 IDH1KD tx: 0%; IL-1B inflam inh: 3; HT1080NT lethal: 1%; KB-3-1 cytotox: inactive

What do the screens show for `COC(=O)c1ccc(/C=C/C(=O)c2cccc(OC)c2)cc1`?
KB-V1 MDR tox: inactive; HT1080 IDH1KD tx: 23µM*; IL-1B inflam inh: -101*; HT1080NT lethal: inconclusive; KB-3-1 cytotox: inactive

What do the screens show for `CC(=O)Nc1ccc(NC(=O)C2(c3cccs3)CCOCC2)cc1`?
KB-V1 MDR tox: inactive; KB-3-1 cytotox: inactive

Results for Cc1ccc2nc3sc(C(=O)NCc4ccco4)cc3cc2c1 ?
KB-V1 MDR tox: inactive; KB-3-1 cytotox: inactive

How did COc1ccc(C(C(=O)NC(C)(C)C)N(Cc2cccnc2)C(=O)CCC(=O)Nc2cc(C)on2)cc1 (stereo not drawn) do in these assays?
KB-V1 MDR tox: inactive; HT1080 IDH1KD tx: 13%; IL-1B inflam inh: 7; HT1080NT lethal: 9%; KB-3-1 cytotox: inactive

How did COc1ccc(C(=O)/C=C/c2cn(CC(O)CN3CCN(C)CC3)c3ccccc23)cc1OC (stereo not drawn) do in these assays?
KB-V1 MDR tox: inactive; HT1080 IDH1KD tx: 15µM*; HT1080NT lethal: 16µM*; KB-3-1 cytotox: inactive

Results for CC(=O)c1ccc(OCC(=O)Nc2cccc(S(=O)(=O)N3CCCC3)c2)cc1 ?
KB-V1 MDR tox: inconclusive; HT1080 IDH1KD tx: -17%; IL-1B inflam inh: -5; HT1080NT lethal: 16µM*; KB-3-1 cytotox: inactive

Results for CCOC(=S)SCC(=O)Nc1nc(C)c(C)s1 ?
KB-V1 MDR tox: inactive; HT1080 IDH1KD tx: -7%; IL-1B inflam inh: -7; HT1080NT lethal: inconclusive; KB-3-1 cytotox: inconclusive

What do the screens show for `CC(Sc1nnnn1-c1ccccc1)C(=O)Nc1ccc(Cl)cn1` (stereo not drawn)?
KB-V1 MDR tox: 18µM*; HT1080 IDH1KD tx: 6%; IL-1B inflam inh: -7; HT1080NT lethal: 11%; KB-3-1 cytotox: inactive

What do the screens show for `c1ccc(COc2ccc(-c3cc4nc(NCCOc5ccccc5)ccn4n3)cc2)cc1`?
KB-V1 MDR tox: inactive; HT1080 IDH1KD tx: -21%; IL-1B inflam inh: 51; HT1080NT lethal: -25%; KB-3-1 cytotox: inactive

Results for Nc1cccc(N=[N+]([O-])c2cccc(N)c2)c1 ?
KB-V1 MDR tox: inactive; HT1080 IDH1KD tx: 1%; IL-1B inflam inh: -23; HT1080NT lethal: 2%; KB-3-1 cytotox: inactive

Results for O=C(COC(=O)/C=C/c1ccc(F)cc1)Nc1ccc(S(=O)(=O)N2CCOCC2)cc1 ?
KB-V1 MDR tox: inactive; HT1080 IDH1KD tx: -5%; IL-1B inflam inh: -14; HT1080NT lethal: -1%; KB-3-1 cytotox: inactive

What do the screens show for `O=C(Nc1cccc(Cl)c1)N(CCN1CCOCC1)Cc1cccc(Cl)c1`?
KB-V1 MDR tox: inactive; HT1080 IDH1KD tx: inconclusive; IL-1B inflam inh: -76*; HT1080NT lethal: inconclusive; KB-3-1 cytotox: inactive
